Compound activity: PubChem BioAssay, National Center for Advancing Translational Sciences (NCATS)
Shown are actives, neighbours in structure and some others; about 7.5% of the full set was active somewhere.
Rab9 promoter act = activates the Rab9 promoter | AID 485297 | 320,000 tested, 2.8% active | Potency, µM (series often up to 9.22 µM), actives largely listed as activators | Huh7 Rab9 promoter-luciferase reporter, luminescence, 24 h; note: nearly all actives have a fitted effect of over 60% in size
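Huh7 reporter line, Rab9 promoter upstream of luciferase. Compound exposure 24 h at 37 °C in reduced-serum medium with 10% FBS. Read-out: luminescence.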
ELG1 genotoxic = induces genotoxicity in HEK293T cells with luciferase-tagged ELG1; HEK293T ELG1-luciferase reporter, luminescence, 16 h; Potency, µM (titrated, usually from 46 µM), most hits filed as activators; 330,000 tested, 1.3% active; note: nearly all actives have a fitted effect of over 60% in size
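ELG1-luciferase HEK293T cells, 2,000/well; compound pinned in; 16 hr, 37 °C, 5% CO2; ONE-Glo, 30 min RT; luminescence on CCD imager.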
NPC1 promoter act = activators of NPC1 promoter; Huh7 NPC1 promoter luciferase reporter, 24 h; Potency, µM (top dose mostly 9.22 µM), actives largely listed as activators; 320,000 tested, 2.4% active; AID 485313; note: nearly all actives have a fitted effect of over 60% in size
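Huh7 reporter cells (NPC1 promoter driving luciferase) are dosed with compound for 24 h at 37 °C, 5% CO2; luciferase detection reagent is then added and luminescence measured after 10 min at ambient temperature.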
KinaseGlo FLuc = Kinase-Glo luciferase inhibition (counter-screen); Potency, µM (highest dose often 38.3 µM), most hits filed as inhibitors; Q27757; 200,000 tested, 0.28% active; Kinase-Glo luciferase, ATP luminescence, 8 min; note: nearly all actives have a fitted effect of over 60% in size
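Light output from Kinase-Glo luciferase with luciferin and 10 uM ATP in 50 mM imidazole pH 7.2, KCl, MgCl2, Tween 20, BSA; compound pin-delivered, 8-min ambient incubation, then luminescence read.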
SMN2 splice enh = SMN2 splice variant enhancement; HEK293 SMN2-luciferase splicing reporter, luminescence, 30-36 h; Potency, µM (highest dose often 46.1 µM), usual class: activators; 210,000 tested, 2.8% active; note: nearly all actives have a fitted effect of over 55% in size
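qHTS luciferase splicing reporter: luminescence rises when SMN2 exon 7 is included in transfected HEK293 cells. Compound exposure lasted 30-36 h at 37C, with 4.5 mM final sodium butyrate as control, followed by a ONE-Glo read.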
FLuc modulator = inhibits or activates purified firefly luciferase, miR-21 counter-screen; P08659; purified FLuc, Km substrates, luminescence inhibition; Potency, µM (highest dose often 57.5 µM), actives largely listed as inhibitors; 360,000 tested, 6.9% active; AID 588342; note: nearly all actives have a fitted effect of over 55% in size
Target sequence (P08659 whole entry, looked up): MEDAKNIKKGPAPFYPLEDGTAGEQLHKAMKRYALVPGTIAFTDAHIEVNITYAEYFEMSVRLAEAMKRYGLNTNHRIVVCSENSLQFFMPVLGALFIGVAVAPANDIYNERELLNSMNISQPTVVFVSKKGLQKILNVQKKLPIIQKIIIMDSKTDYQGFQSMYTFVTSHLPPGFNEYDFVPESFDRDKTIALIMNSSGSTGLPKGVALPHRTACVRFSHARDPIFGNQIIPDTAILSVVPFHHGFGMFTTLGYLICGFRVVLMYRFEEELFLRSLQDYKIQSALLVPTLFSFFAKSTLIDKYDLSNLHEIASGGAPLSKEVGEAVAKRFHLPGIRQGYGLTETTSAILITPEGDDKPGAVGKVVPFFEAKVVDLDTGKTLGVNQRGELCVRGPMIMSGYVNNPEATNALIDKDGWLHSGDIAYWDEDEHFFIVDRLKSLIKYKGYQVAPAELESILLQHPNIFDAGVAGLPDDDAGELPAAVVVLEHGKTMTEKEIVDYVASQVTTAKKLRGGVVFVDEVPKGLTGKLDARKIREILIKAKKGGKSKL
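Purified P. pyralis luciferase (10nM final) with 10uM D-luciferin and 10uM ATP (Km levels) in 50mM Tris acetate pH 7.5, 10mM Mg acetate, 0.01% Tween-20, 0.05% BSA; qHTS 6-point titration, ~60 µM downward; luminescence read.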
Of the large screens only hits and unclear results are named; the others gave an inactive call. Calls come from the whole dose curve; as a rule, active = well fitted curve in the direction sought with a large enough effect; inconclusive = small, poorly fitted or top-dose-only effect, or another doubt; inactive = no such curve, though single readings can be large; an effect the other way counts as inactive or inconclusive.

COC(=O)C1=C(O)/C(=C\c2ccc(CNC(=O)C(=O)Nc3ccc(C)c(C)c3)o2)N=C1C	FLuc modulator inconclusive
COc1ccc(/C=N\NC(=O)O)cc1	none (no result: Rab9 promoter act, ELG1 genotoxic, NPC1 promoter act, FLuc modulator)
Cc1cccc(Nc2nc(N)nc(CSc3nccn3C)n2)c1	Rab9 promoter act 5.01µM, ELG1 genotoxic inconclusive, NPC1 promoter act inconclusive, SMN2 splice enh inconclusive, FLuc modulator inconclusive
Cc1nc(C(=O)Nc2ccccc2)sc1C(=O)Nc1ccccc1	Rab9 promoter act 3.55µM, NPC1 promoter act 3.55µM, FLuc modulator 13.5µM (no result: KinaseGlo FLuc, SMN2 splice enh)
O=C(N/N=C/c1ccc([N+](=O)[O-])cc1)c1ccc(NS(=O)(=O)c2cccs2)cc1	FLuc modulator 21µM (no result: KinaseGlo FLuc, SMN2 splice enh)
CCCc1cc(NCCCn2ccnc2)n2nc(C)c(-c3ccccc3)c2n1	none (no result: KinaseGlo FLuc, SMN2 splice enh)
CCc1cccc(NC(=O)c2ccc3c(c2)N(Cc2cccc(Cl)c2)C(=O)c2ccccc2S3=O)c1 (stereo not given)	none (no result: Rab9 promoter act, ELG1 genotoxic, NPC1 promoter act, KinaseGlo FLuc, SMN2 splice enh)
COc1ccc(-c2nc(-c3cccnc3)no2)cc1	Rab9 promoter act 0.447µM, ELG1 genotoxic inconclusive, NPC1 promoter act 0.631µM, FLuc modulator 2.39µM (no result: KinaseGlo FLuc, SMN2 splice enh)
COc1ccc(CNc2nc(-c3cccnc3)nn2C(=O)C(C)C)cc1	none
Cc1ccc(-c2c(C)n3c4c(=O)n(C)c(=O)n(C)c4nc3n2CCCO)cc1	none (no result: Rab9 promoter act, ELG1 genotoxic, NPC1 promoter act, KinaseGlo FLuc)
COc1ccc(Nc2nc(-c3ccccc3F)nc3ccccc23)cc1OC	FLuc modulator 27µM (no result: KinaseGlo FLuc, SMN2 splice enh)
CC(=O)Cc1nsc(NC(=O)c2ccc(-c3ccc(Cl)cc3Cl)o2)n1	FLuc modulator 6.7µM
O=C1C=C(Nc2ccc(Cl)cc2)CC(c2ccc(Cl)cc2)C1 (stereo not given)	FLuc modulator 11µM
CC(/C=N/NC(=O)CSc1nc2ccccc2n1C)=C\c1ccco1	none
CCC(C)[C@H]1COCCS(=O)(=O)N1Cc1ccccc1 (stereo not given in full)	none (no result: KinaseGlo FLuc, SMN2 splice enh)
O=C(Nc1cccc(S(=O)(=O)N2CCOCC2)c1)c1cc2c(s1)CCC2	FLuc modulator 15.1µM
COc1cc(/C=C/c2ccc3cccc(OC)c3n2)c(OC(C)=O)c([N+](=O)[O-])c1	none
COc1ccc(/C=C2\SC(=S)N(CCCC(=O)Nc3ccccc3C(=O)O)C2=O)cc1OC	none (no result: KinaseGlo FLuc, SMN2 splice enh)
O=C(CSc1nc2ccccc2o1)Nc1nc(-c2ccccc2)cs1	ELG1 genotoxic inconclusive, SMN2 splice enh inconclusive, FLuc modulator 21µM
O=C(Nc1nccs1)c1sc2cc(Cl)ccc2c1Cl	Rab9 promoter act 4µM, NPC1 promoter act 3.5µM, SMN2 splice enh inconclusive, FLuc modulator 2.7µM
O=C(CSc1nnc(NC(=O)c2ccccc2F)s1)Nc1ccccc1F	Rab9 promoter act 3.5µM, ELG1 genotoxic inconclusive, NPC1 promoter act inconclusive, FLuc modulator 2.7µM
Cc1noc(C)c1-c1ccc2ncnc(NCc3cccc(-c4ccccc4)c3)c2c1	none (no result: ELG1 genotoxic, KinaseGlo FLuc, SMN2 splice enh)
O=C(Nc1cc(S(=O)(=O)N2CCOCC2)ccc1N1CCOCC1)c1cc2c(s1)CCC2	none (no result: KinaseGlo FLuc, SMN2 splice enh)
CCc1ccc(C(=O)CSc2n[nH]c(C)n2)cc1	Rab9 promoter act inconclusive, FLuc modulator 21.3µM
Nc1ccc(C(=O)Nc2ccc(OC(F)(F)C(F)F)c(NC(=O)c3ccc(N)cc3)c2)cc1	FLuc modulator 21µM (no result: KinaseGlo FLuc, SMN2 splice enh)
COc1cccc(OCC(=O)NCCS(=O)(=O)N2CCN(c3ccccc3F)CC2)c1	none (no result: Rab9 promoter act, ELG1 genotoxic, NPC1 promoter act, KinaseGlo FLuc, SMN2 splice enh)
CC(C)c1c(C(=O)N/N=C/c2cccs2)nnn1-c1nonc1N	FLuc modulator 17µM (no result: KinaseGlo FLuc, SMN2 splice enh)
COCCNC(=O)COc1ccc(C)cc1C	none
CC1CN(C(=O)COc2coc(CN3CCc4ccccc4C3)cc2=O)CC(C)O1 (stereo not given)	none (no result: KinaseGlo FLuc, SMN2 splice enh)
CCc1ccc(C(=O)Nc2cc(S(=O)(=O)N3CCOCC3)ccc2N2CCOCC2)cc1	none (no result: Rab9 promoter act, NPC1 promoter act, KinaseGlo FLuc, SMN2 splice enh, FLuc modulator)
COc1ccc(-c2cc(C)nc(SCc3cccc(C(=O)O)c3)n2)cc1	FLuc modulator inconclusive
O=C(CCC(=O)OCC(=O)c1ccc(Cl)cc1)NC1CCCCC1	none
O=C(CN(Cc1ccccc1)S(=O)(=O)c1ccc(S(=O)(=O)N2CCOCC2)cc1)Nc1ccccc1	SMN2 splice enh inconclusive
COc1ccc(/C=C2\SC(=S)N(CCC(=O)Nc3ccccc3C(=O)O)C2=O)cc1	FLuc modulator 21.3µM (no result: KinaseGlo FLuc, SMN2 splice enh)
